Test results from PMC12136788.
Over roughly 24,000 sequences, “enrichment r” has its median near 0.99; the highest 2% begin near 3.7. These entries were drawn from the full list.

T1: UNK ZnF1-3 (human, UniProt Q9C0B0 31-174)
T1 sequence: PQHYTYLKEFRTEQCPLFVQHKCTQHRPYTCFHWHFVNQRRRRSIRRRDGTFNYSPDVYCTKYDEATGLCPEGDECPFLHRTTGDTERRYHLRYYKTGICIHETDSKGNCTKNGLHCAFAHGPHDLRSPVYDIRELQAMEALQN

B1: chr7:134094464:134094465:+_ENSMUSG00000030683_ENSMUST00000106335|mus_hu|FALSE|FALSE (ssRNA)
RNA: GGGAGUUCUACAGUCCGACGAUCCUCCGUCUCCGUUUAUCUUUCCCUUUAAUUGUUUUUUUUUUUUUUUUUUUUUUCCUCGUAGGAGUCAGCAAAGAAAGACAAUUUCUCUGCCCCUUGGGAUGGAGGGGCAGAAUUGGGCUACAACAGAGGAUUGAGCAUCA
B2: chr19:3980662:3980663:-_ENSG00000167658_ENST00000309311|hu_mus|FALSE|FALSE (ssRNA)
RNA: GGGAGUUCUACAGUCCGACGAUCGAACACUCUACCAAAGGCAUAGAAGCGGCCUUUGUCAGAGGUUGGCACCAUCUUGGAAAUGUACAUCAUAAGUGGGCCUUUGGGGUCGCAGCUCUUAAUACCCAUGGCGGCCUCAUCGUCCAACAGAGGAUUGAGCAUCA
B3: chr16:45382771:45382772:-_ENSMUSG00000022661_ENSMUST00000163230|mus_mus|motif|central (ssRNA)
RNA: GGGAGUUCUACAGUCCGACGAUCGAGAGUGUUAUUGUGGGCCCAAUGGAUAGGGAGAGCAUGCUUUUGUAAAGAUGUGAACGGCUCACUAAGACUAACAAUAUUGCCUAAGUGCUAUAAAAAUAAGUUAAAUGGACACAUUACCAACAGAGGAUUGAGCAUCA
B4: chr6:44218825:44218826:+_ENSG00000096384_ENST00000371646|hu_hu|FALSE|FALSE (ssRNA)
RNA: GGGAGUUCUACAGUCCGACGAUCGUUGUUCUUUUUCUUCUUGUUCUCAAAAAGGUCAAAGGGAGCCCGACGAGGAAUAAAUAGCAAUGCCCUGAAUUCCAACUGACCUUCUACAGAAAAGUGCUUGACUGCCAAGUGGUCUUCCAACAGAGGAUUGAGCAUCA
B5: chr10:115881139:115881140:-_ENSG00000165813_ENST00000369287|hu_hu|motif|central (ssRNA)
RNA: GGGAGUUCUACAGUCCGACGAUCAUAAAAAUAUUUUCACCAGGGUAGCAUAUAUAACAACAUUUACAUUAUUAAGGAUUCGGUUUUUUUCUUUUACUGAUAAAUCUUGGUUUAAAUUUGCAUGUAACAAUUUUUAGAAAAUAACAACAGAGGAUUGAGCAUCA
B6: chr4:62795864:62795865:+_ENSMUSG00000028358_ENSMUST00000107415|mus_hu|motif|central (ssRNA)
RNA: GGGAGUUCUACAGUCCGACGAUCCAGAGUCUAAAUCAAAUCUGAAGAAACAAAAUGAACCCCCAAACAAGGUAAAAAUUGCGGAAAUGUUAGGGAGAGAAAUUAUUAGGGAGUGGAGACAGUAUCUAUACUUCUCUGAAAAAUCAACAGAGGAUUGAGCAUCA
B7: chr1:44133529:44133530:+_ENSG00000066135_ENST00000372396|hu_hu|FALSE|FALSE (ssRNA)
RNA: GGGAGUUCUACAGUCCGACGAUCAAACUCAGCUGCUUCUGGCGUGGGCAGAGUAUGGUCAAUAACUGUGUUGUCCUUCCCAGCUUUCCAAAGUUUGUACCUUUCUGGCUGGAACUUUCUCACAAACACAUCCAUGGAGAUCUUCAACAGAGGAUUGAGCAUCA
B8: chr7:149068622:149068623:-_ENSMUSG00000025139_ENSMUST00000001950|mus_hu|mus_mus_mus_hu_False|28_108 (ssRNA)
RNA: GGGAGUUCUACAGUCCGACGAUCGUGCAGGUACUGAGUGUGGCUUGUGGUCUGUCCUGGGUUAGAGUUGUUAAUAUCACGGAACAUACCAUCUAGAACGUUCCAGUCUGCCUGACUACCUUCAUUCCCAAUGGAGAAGAAAUCCAACAGAGGAUUGAGCAUCA
B9: chr12:111867003:111867004:+_ENSMUSG00000018707_ENSMUST00000018851|mus_hu|FALSE|FALSE (ssRNA)
RNA: GGGAGUUCUACAGUCCGACGAUCCACCAGCAUAUUUAUCUUCAUGUAACCUUUCAGAAGCCUCUGAACAAACUCAUAGGACGCAUACUGUCGCAACCGGGCAGGGAAGCUUUUCAGCUGGUUCAGGAGGGCAUCCAAAUUUUGCAACAGAGGAUUGAGCAUCA
B10: chr18:32579733:32579734:+_ENSMUSG00000024381_ENSMUST00000025239|mus_mus|motif|central (ssRNA)
RNA: GGGAGUUCUACAGUCCGACGAUCUUUAUGGAAGUUUUCCUCCAGACCCGCGAUGCUCUGGAACGUGUUGACAUAGAAACCGGCACGGCUGUUCCACAGGGAUGGCAGCUCCUCCUGCAGAUCCACGUUCAUCUCCUCGAACACCAACAGAGGAUUGAGCAUCA
B11: chr8:27055589:27055590:-_ENSMUSG00000037260_ENSMUST00000037609|mus_hu|FALSE|FALSE (ssRNA)
RNA: GGGAGUUCUACAGUCCGACGAUCUUCCCUUUAACAAAGGCUGCUUCAGUCCUCCCUGCAGGCCUACUAGAGUCUUCCAGCAGCACAUCUCAGUGGGAGCCAUCAGAUUUUCCAAAAAAUCUUCUUUCUAUAGAGGAUGUAGGCCAACAGAGGAUUGAGCAUCA
B12: chr16:94690093:94690094:+_ENSMUSG00000040785_ENSMUST00000117648|mus_hu|mus_mus_mus_hu_True|28_38 (ssRNA)
RNA: GGGAGUUCUACAGUCCGACGAUCGGGCUGGGAUGACGGACACACAGCCUCGAUUCCAGGGGGAAAAAGUCUUAGUCGAUACUAAUUAAAAAGUGUUUUUAUAAUUGAUUACCAAAAUUACAUCUAUAAAAGAUGAAAAGCAAACAACAGAGGAUUGAGCAUCA
B13: chr12:16048344:16048345:+_ENSG00000023734_ENST00000419869|hu_hu|hu_hu_hu_mus_True|18_18 (ssRNA)
RNA: GGGAGUUCUACAGUCCGACGAUCAGAUCGUCCAUAAGUAAUAACCAAAAUCUCUCCUUCAGGAAUAUACUCCAUGCUGCUAACAGACAUAUUAAAAUUCAGAGAUUUCACUUCUGUCAUAGUAGCAUGAUCCCAGAGCCGAACCAACAGAGGAUUGAGCAUCA
B14: chr5:134191040:134191041:+_ENSG00000181904_ENST00000394976|hu_hu|motif|central (ssRNA)
RNA: GGGAGUUCUACAGUCCGACGAUCAAAAGCAGCAGUGCCACAGCCAUAACCAAGAUCGGCAAGACGGGAUAGAGCUUUAAUGCGGCCUGGAGGUCUGCCUGGGCUGACUUUGUAUCCCGCAGCUUUAGUUGUCCCCAAAGGUCUCAACAGAGGAUUGAGCAUCA
B15: chr9:74905015:74905016:+_ENSMUSG00000007656_ENSMUST00000169492|mus_hu|FALSE|FALSE (ssRNA)
RNA: GGGAGUUCUACAGUCCGACGAUCUGUGUUUGAAAUAUGUGACCUUUCUUCUAACUUGUGGUCUUAAACUUCUGUUUUACAAAAUCCAAAAGGUAAAUACAGAAGAAAUCAAUACAAUAGAGAUUAUAUUAAAUAAGAGUAACACAACAGAGGAUUGAGCAUCA
B16: chr22:32879901:32879902:+_ENSG00000100225_ENST00000397426|hu_mus|hu_hu_hu_mus_False|8_18 (ssRNA)
RNA: GGGAGUUCUACAGUCCGACGAUCCUCUUCCAUACUCAUGGCAUCCUGAAUUGACUCAGCUUCAACAUUUUGACUAGGCCCUUCCAUACUGUCAUCAGUCCAGGCAUCAAAUGGGGUUGCCUGUCCUUGGAAUGAAUCAGUCCCCAACAGAGGAUUGAGCAUCA
B17: chr6:50805741:50805742:+_ENSG00000008196_ENST00000393655|hu_hu|FALSE|FALSE (ssRNA)
RNA: GGGAGUUCUACAGUCCGACGAUCCAGGGAGGUGAGUAACGUGACAUUUGCUGCUUUGCGCCUGCCCGCGGGUAAAUUCAAACCGAUUUUUUCUAGCCUUUCUCGCAAAGAUCUCCCCCCAUUUUUCGAUUUGGCUCUUCUGAGCAACAGAGGAUUGAGCAUCA
B18: chr7:99593380:99593381:+_ENSMUSG00000052572_ENSMUST00000098308|mus_hu|FALSE|FALSE (ssRNA)
RNA: GGGAGUUCUACAGUCCGACGAUCGGUGAGGAGGCUCUCAUCUCAUCUCUUGGGCAGAAAGCCCGUCAGAGGUUCAUCCCUACACCUGGCACUUUGAGCAAACCAAAGCCUUCCUUCAUACUGCAAUGUCUUUUCUGUCCCACCCAACAGAGGAUUGAGCAUCA
B19: 73047273_73096420_338_5pUTR_ENSG00000163605_ENST00000295862|human|control|control (ssRNA)
RNA: GGGAGUUCUACAGUCCGACGAUCGGCUCAGGAGCUGAAGUUCUGAAAUCAUCCAUCACUUUCUCCAGUUUGAAAAUAAAAUAGCCUUUAAAUUGGGACCACUGAAUCAUUGUUUCUCCAGUCUUGGCUACAUGACAAAGAAACCAACAGAGGAUUGAGCAUCA
B20: chr3:179287964:179287965:+_ENSG00000136518_ENST00000429709|hu_hu|hu_hu_hu_mus_True|28_38 (ssRNA)
RNA: GGGAGUUCUACAGUCCGACGAUCCUUGAGUGGUGAGAUGGCCUCCAUGUUCUCCCUGGGCACGCGGAGGGCAUUGGUGUCUAUGUAGUAGGUGGGCCCGCCUUGUUUGCCUUUAUCACCAUCAAUCUCCAUCAUUGUACUUCCCAACAGAGGAUUGAGCAUCA
B21: chr9:35286173:35286174:+_ENSMUSG00000038119_ENSMUST00000042842|mus_hu|FALSE|FALSE (ssRNA)
RNA: GGGAGUUCUACAGUCCGACGAUCAGUGUUAUUGUUACUUGAUGGAAUGUACGUCCACUUUAGCAUGAUCUGAGUAUCGCUGACAGCCUCUGUGUAUGCAAUGUGAGGUCCAGUUAUUGGACGGCUGGAAAAGCGAUUGGGGAACAACAGAGGAUUGAGCAUCA
B22: chr1:39494564:39494565:+_ENSG00000168653_ENST00000372967|hu_hu|hu_hu_hu_mus_True|28_68 (ssRNA)
RNA: GGGAGUUCUACAGUCCGACGAUCAUGCAUUCGCCUCAUCGUUUUGUACCGAAGCAAGCACUCUUCGAAAUCAUCAUACUCUAUCUUGCACUCCUUUUUCGCCCGGGUAUAACCGAUCCCGUGUGCACACUCUAUCCACUCUUUCAACAGAGGAUUGAGCAUCA

molecular target: T1, UNK ZnF1-3; experiment: nsRBNS (natural sequence RNA bind-n-seq); RBNS binding buffer (assumed for nsRBNS): 25 mM Tris pH 7.5, 150 mM KCl, 3 mM MgCl2, 0.01% Triton X-100, 500 ug/ml BSA, 20 U/ml SUPERase-In, 4 C; UNK is unkempt and MSI1 is Musashi-1; names of the RNAs are library labels; protein concentration not given here; high values mean tight binding

Binder | binding signal
B1 | 1.16 enrichment R
B2 | 1.18 enrichment R
B3 | 2.47 enrichment R
B4 | 0.931 enrichment R
B5 | 2.85 enrichment R
B6 | 1.32 enrichment R
B7 | 0.628 enrichment R
B8 | 0.859 enrichment R
B9 | 1.13 enrichment R
B10 | 0.625 enrichment R
B11 | 1.28 enrichment R
B12 | 1.26 enrichment R
B13 | 0.977 enrichment R
B14 | 1.39 enrichment R
B15 | 2.28 enrichment R
B16 | 1 enrichment R
B17 | 1.13 enrichment R
B18 | 1.29 enrichment R
B19 | 1.25 enrichment R
B20 | 0.581 enrichment R
B21 | 1.04 enrichment R
B22 | 0.701 enrichment R
